# Data published in ChEMBL document CHEMBL3988442, “University of Dundee, Small-Polar-MMV Screening Library” (2021).
# Hit rate of the full screen: of about 66,000 compounds, about 960 (1.5%) showed an effect of 50% or more. Only a selection was taken, and strong results are over-represented in it overall.
# System: Trypanosoma brucei
# Test: Trypanosoma brucei 72 hour study
# Format: functional, organism-based
# Design: scale not given: in the data most compounds retested in dose-response had high values
smiles,measurement,setting,value
COc1ccc(N2Cc3nc(N)ncc3C2=O)cc1Cl,Percent Effect,"30 µM, 30.03 µM",-4.562%
Cc1cc(S(=O)(=O)NCC(C)(C)N)c(F)cc1F.Cl,Percent Effect,"30 µM, 30.03 µM",-16.3%
CNC(=O)c1cc2c(nc1NCC1CC1)CCNCC2,Percent Effect,"30 µM, 30.03 µM",-38.29%
CC(C)Nc1nc2c(cc1C(=O)NCC1CC1)CCNCC2.O=C(O)C(F)(F)F.O=C(O)C(F)(F)F,Percent Effect,"30 µM, 30.03 µM",-26.83%
CC(C)CNc1nc2c(cc1C(=O)NCC1CC1)CCNCC2,Percent Effect,"30 µM, 30.03 µM",100.1%
O=C(O)C(F)(F)F.O=C1CCCN1Cc1nnc2n1CCN(Cc1ccccn1)CC2,Percent Effect,"30.3 µM, […]",-8.188%
Cc1cc(C[C@@H]2CCC[C@H]2NCc2c[nH]nc2-c2ccccc2)on1.O=C(O)CC(O)(CC(=O)O)C(=O)O,Percent Effect,"30.3 µM, […]",19.9%
CNC(=O)c1cc2c(nc1NCC(C)C)CCN(c1ccncn1)CC2.O=C(O)C(F)(F)F,Percent Effect,"30 µM, 30.03 µM",-20.72%
CNC(=O)c1cc2c(nc1NCC(C)C)CCN(c1ncccn1)CC2.O=C(O)C(F)(F)F,Percent Effect,"30.3 µM, […]",98.85%
CNC(=O)c1cc2c(nc1NCC(C)C)CCN(C)CC2.O=C(O)C(F)(F)F.O=C(O)C(F)(F)F,Percent Effect,"30.3 µM, […]",-104.3%
O=C(CSc1ccc2c(c1)OCCO2)NS(=O)(=O)c1cc(F)ccc1F,Percent Effect,"30 µM, 30.03 µM",61.54%
O=C(CSc1ccc2c(c1)OCCO2)NS(=O)(=O)c1ccccc1F,Percent Effect,"30 µM, 30.03 µM",-24.23%
O=C(CSc1ccc(F)c(F)c1)NS(=O)(=O)c1ccc2c(c1)OCCO2,Percent Effect,"30 µM, 30.03 µM",-8.026%
CN1C(=O)CC(c2ccccc2)C12CCN(CC1CCOCC1)CC2.O=C(O)C(F)(F)F (configuration not stated),Percent Effect,"30.3 µM, […]",-3.358%
O=C(O)C(F)(F)F.O=c1cc(Cn2cncn2)nc2n1CCCN(Cc1ccc(F)cc1)C2,Percent Effect,"30 µM, 30.03 µM",27.77%
COCCN1CCCn2c(nc(Cn3cncn3)cc2=O)C1.O=C(O)C(F)(F)F,Percent Effect,"30 µM, 30.03 µM",64.46%
O=C(O)C(F)(F)F.O=C(O)C(F)(F)F.O=c1cc(Cn2cncn2)nc2n1CCCN(CCN1CCCC1)C2,Percent Effect,"30 µM, 30.03 µM",14.15%
O=C(O)C(F)(F)F.c1cnc(NCc2nnn3c2CN(CC2CC2)CCC3)nc1,Percent Effect,"30.3 µM, […]",-52.08%
Cc1nn(C)c(N(C)C)c1CNC1CCc2cc(F)ccc21.Cl (configuration not stated),Percent Effect,10 µM,-39.72%
Cn1cccc1C(=O)N1CCc2ncc(Cn3cccn3)n2CC1,Percent Effect,"30 µM, 30.03 µM",59.24%
Cc1ccc(C(=O)N2CCc3ncc(Cn4cccn4)n3CC2)cn1,Percent Effect,"30.3 µM, […]",-7.438%
O=C(c1ccoc1)N1CCc2ncc(Cn3cccn3)n2CC1,Percent Effect,"30.3 µM, […]",-11.59%
CS(=O)(=O)NCc1cncc2c1CCN(C(=O)c1cccnc1)C2.Cl.Cl,Percent Effect,"30.3 µM, […]",-7.257%
COCC1CN(Cc2ccoc2)Cc2nnn(C)c21.O=C(O)C(F)(F)F (configuration not stated),Percent Effect,"30 µM, 30.03 µM",-46.26%
CCc1c(C)nc2cc(C3CCN(Cc4cccc(F)c4)C3)nn2c1O (configuration not stated),Percent Effect,"30.3 µM, […]",27.1%
CCc1c(C)nc2cc(C3CCN(CCc4ccccc4)C3)nn2c1O (configuration not stated),Percent Effect,"30.3 µM, […]",58.63%
CCc1c(C)nc2cc(C3CCN(Cc4cccnc4)C3)nn2c1O (configuration not stated),Percent Effect,"30.3 µM, […]",7.415%
